TRHR agonist = TRH receptor (human) agonism; P34981; TRHR cells, calcium flux fluo-8, FDSS agonist mode; activation, % at 2 µM; 360,000 tested, 0.18% active
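TRHR-expressing cells loaded with fluo-8 calcium dye; 23 nL library compound pin-transferred, kinetic FDSS fluorescence (Ex 480/Em 530) recorded about 180 s for agonist-induced calcium release, before a 10 nM TRH EC20 addition for potentiator mode.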
D1 antag = human D1 dopamine receptor antagonism; HEK293 TREx D1 cells, calcium flux, dopamine EC80; stronger effect = lower value; P21728; 360,000 tested, 3.2% active; activity change, negative = inhibition, % at 10 µM; in the data active = activity change below about -30%
Target sequence (P21728 whole entry, looked up): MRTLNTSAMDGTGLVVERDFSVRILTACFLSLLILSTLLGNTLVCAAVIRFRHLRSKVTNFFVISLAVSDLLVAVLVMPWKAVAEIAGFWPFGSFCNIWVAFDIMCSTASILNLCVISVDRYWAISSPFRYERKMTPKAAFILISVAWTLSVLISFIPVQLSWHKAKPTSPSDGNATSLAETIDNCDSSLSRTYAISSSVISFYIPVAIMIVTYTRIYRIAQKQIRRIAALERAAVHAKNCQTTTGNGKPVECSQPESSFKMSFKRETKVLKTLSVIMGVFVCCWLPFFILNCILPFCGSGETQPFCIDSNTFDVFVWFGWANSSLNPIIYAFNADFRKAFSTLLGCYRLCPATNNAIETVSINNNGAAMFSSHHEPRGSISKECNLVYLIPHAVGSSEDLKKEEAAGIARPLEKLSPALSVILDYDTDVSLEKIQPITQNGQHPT
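Using tetracycline-induced force-coupled D1 Hek293 cells and a calcium dye, signals were followed for 180 s after compound, then for 180 s after EC80 dopamine, to detect inhibitors.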
D1 PAM = enhances dopamine response at the human D1 receptor | 360,000 tested, 0.036% active | potentiation, % at 10 µM | HEK293 TREx D1 cells, calcium flux, dopamine EC20 potentiation | P21728; in the data active = potentiation above about 30%
TRHR PAM = allosterically enhances the human TRH receptor; P34981; TRHR cells, fluo-8 calcium fluorescence, EC20 TRH enhancement; enhancement, % at 2 µM; 360,000 tested, 0.66% active; in the data active = enhancement above about 30%
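TRHR-expressing cells loaded with fluo-8 calcium dye were read kinetically (ex 480/em 530) during compound addition, then stimulated with an EC20 of TRH (10 nM final). Enhancement of the Gq-mediated intracellular calcium response was scored.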
D1 agonist = agonists of human D1 dopamine receptor | P21728 | HEK293 T-REx D1 cells, calcium flux, agonist mode | activation, % at 2 µM | 360,000 tested, 1% active | AID 504660
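Agonism was scored from calcium flux recorded over 180 s (1 read/s) after pintool compound addition, following a 10-cycle baseline. Cells were inducible force-coupled HEK293 TREx D1, plated overnight at 30 C and loaded with no-wash calcium dye.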
Numbers stand for hits. Shown are actives, neighbours in structure and some others; about 4.7% of the full set was active somewhere. Rule as the data show it, unless noted: active = activation above about 30%; inactive = the rest.

Screening COc1ccc(CN2CCC(Oc3cc(C(=O)NC4CC4)ccc3OC)CC2)c(O)c1 returned TRHR agonist inactive, D1 antag -77, D1 PAM inactive, TRHR PAM inactive and D1 agonist inactive.
Screening O=C(CC1CCCC1)N1CCN(S(=O)(=O)c2ccc(F)cc2)CC1 returned TRHR agonist inactive, D1 antag inactive, TRHR PAM inactive and D1 agonist inactive.
`CC(=O)c1cccc(NC(=O)c2c(-c3ccccc3)c(-c3ccccc3)nn(C)c2=O)c1` gave TRHR agonist inactive, D1 antag inactive, D1 PAM inactive, TRHR PAM inactive and D1 agonist inactive.
`COc1cccc(N2CCN(c3ncnc4c3nc3n4CCCCC3)CC2)c1` gave TRHR agonist inactive, D1 antag inactive, D1 PAM inactive, TRHR PAM inactive and D1 agonist inactive.
`Cc1cc2ccccc2c(=O)n1CC(=O)NCC(=O)N1CCN(c2cccc(Cl)c2)CC1` gave TRHR agonist inactive, D1 antag inactive, D1 PAM inactive, TRHR PAM inactive and D1 agonist inactive.
`C=CCNC(=O)C1CC(=O)N(c2ccc(OCC(=O)Nc3ccc(OC)cc3)cc2)C1` (stereo not given) gave TRHR agonist inactive, D1 antag inactive, D1 PAM inactive, TRHR PAM inactive and D1 agonist inactive.
`COc1cccc(CNC(=O)Cn2nc(N3CCN(c4ccccc4OC)CC3)ccc2=O)c1` gave TRHR agonist inactive, D1 antag inactive, D1 PAM inactive, TRHR PAM inactive and D1 agonist inactive.
Screening Cc1n[nH]c(C)c1CCc1nc2c3ccccc3nc(SCC(N)=O)n2n1 returned TRHR agonist inactive, D1 antag inactive, D1 PAM inactive, TRHR PAM 33.0 and D1 agonist inactive.
Screening COc1cccc(CN2CCNC(=O)C2CC(=O)NCCn2ccc3ccccc32)c1OC (stereo not given) returned TRHR agonist inactive, D1 antag -85, D1 PAM inactive, TRHR PAM inactive and D1 agonist inactive.
Cc1cc(NC(=O)CSCC(=O)N(C)Cc2cccc(Cl)c2)no1 was read as TRHR agonist inactive, D1 antag inactive, D1 PAM inactive, TRHR PAM inactive and D1 agonist inactive.
For CN1CCN(CCC(=O)Nc2ccccc2)CC1 the results were TRHR agonist inactive, D1 antag -36, D1 PAM inactive, TRHR PAM inactive and D1 agonist inactive.
COc1cc(N2N=C(c3ccccc3)CC2c2ccccc2)c(C=O)cc1C=O (stereo not given) was read as TRHR agonist inactive, D1 antag inactive, D1 PAM inactive, TRHR PAM inactive and D1 agonist inactive.
Screening O=C(O)c1cccc(N2C(=O)c3cccc4c(Cl)ccc(c34)C2=O)c1 returned TRHR agonist inactive, D1 antag inactive, D1 PAM inactive, TRHR PAM inactive and D1 agonist inactive.
`Cc1cccc(NC(=O)C2(c3ccccc3)CC2(Cl)Cl)c1` (stereo not given) gave TRHR agonist inactive, D1 antag -63.8, D1 PAM inactive, TRHR PAM inactive and D1 agonist inactive.
For N#C/C(=C\c1ccc(N2CCOCC2)o1)c1ccccc1 the results were TRHR agonist inactive, D1 antag inactive, D1 PAM inactive, TRHR PAM inactive and D1 agonist inactive.
Screening O=C(C[n+]1cccc(CNC(=O)c2ccc(OC(F)F)cc2)c1)Nc1ccccc1Cl returned TRHR agonist inactive, D1 antag -32, D1 PAM inactive, TRHR PAM inactive and D1 agonist inactive.
`CCc1nn(CC(=O)NCc2cccc(OC)c2)c(=O)c2cc3cc(F)ccc3n12` gave TRHR agonist inactive, D1 antag inactive, D1 PAM inactive, TRHR PAM inactive and D1 agonist inactive.
CCOC(=O)c1c(C)oc2nc(C)nc(NCCCN3CCN(c4cccc(C)c4)C(C)C3)c12 (stereo not given) was read as TRHR agonist inactive, D1 antag inactive, D1 PAM inactive, TRHR PAM 37.7 and D1 agonist inactive.
For CCCc1cc(-c2n[nH]c(=S)n2CC)cs1 the results were TRHR agonist inactive, D1 antag inactive, D1 PAM inactive, TRHR PAM inactive and D1 agonist inactive.
`Cc1cc(NCc2ccccc2)nc2ccccc12` gave TRHR agonist inactive, D1 antag -66, D1 PAM inactive, TRHR PAM inactive and D1 agonist 34.
CCOc1ccc2nc(N(CCN(C)C)C(=O)c3cc4ccccc4cc3OC)sc2c1 was read as TRHR agonist inactive, D1 antag inactive, D1 PAM inactive, TRHR PAM inactive and D1 agonist inactive.
Screening NC(=O)NC(Cc1ccccc1)C(=O)Nc1ccc(S(N)(=O)=O)cc1 (stereo not given) returned TRHR agonist inactive, D1 antag -76, D1 PAM inactive, TRHR PAM inactive and D1 agonist inactive.
`CCN(Cc1ccc(OC)c(F)c1)C(=O)/C=C/c1ccc(S(=O)(=O)N2CCOCC2)cc1` gave TRHR agonist inactive, D1 antag -41, D1 PAM inactive, TRHR PAM inactive and D1 agonist inactive.
`O=C(NN1C(=O)C2C3C=CC(O3)C2C1=O)c1cccc(O)c1` (stereo not given) gave TRHR agonist inactive, D1 antag -80.3, D1 PAM inactive, TRHR PAM inactive and D1 agonist inactive.
CC(=O)NN=C1CCC(c2ccccc2)CC1 (stereo not given) was read as TRHR agonist inactive, D1 antag inactive, D1 PAM inactive, TRHR PAM inactive and D1 agonist inactive.
For CC(C)COc1ccc(C(=O)Nc2ccc(NC(=O)c3ccco3)cc2)cc1 the results were TRHR agonist inactive, D1 antag -35, D1 PAM inactive, TRHR PAM inactive and D1 agonist inactive.
Screening Cc1ccc(OCC(=O)Nc2ccc3[nH]c(=O)sc3c2)cc1 returned TRHR agonist inactive, D1 antag inactive, D1 PAM inactive, TRHR PAM inactive and D1 agonist inactive.
For Cc1nc2ccccc2cc1OCc1ccccc1 the results were TRHR agonist inactive, D1 antag -59.0, D1 PAM inactive, TRHR PAM inactive and D1 agonist inactive.
CCOc1ccc(NC(=O)C2CCN(C(=O)N3CC(C)Oc4ccc(Cl)cc43)CC2)cc1 (stereo not given) was read as TRHR agonist inactive, D1 antag inactive, D1 PAM inactive, TRHR PAM inactive and D1 agonist inactive.
For CCCN(CCC)C(C)C(=O)NCC1(c2ccccc2)CCCC1 (stereo not given) the results were TRHR agonist inactive, D1 antag -41, D1 PAM inactive, TRHR PAM inactive and D1 agonist inactive.
`O=C(Nc1cc(Sc2ccccn2)cc([N+](=O)[O-])c1)c1cccc(Cl)c1` gave TRHR agonist inactive, D1 antag -35, D1 PAM inactive, TRHR PAM inactive and D1 agonist inactive.
`CCCN(C(=O)C(NC(=O)c1ccccc1)C(C)C)c1c(N)n(Cc2ccccc2)c(=O)[nH]c1=O` (stereo not given) gave TRHR agonist inactive, D1 antag -77, D1 PAM inactive, TRHR PAM inactive and D1 agonist inactive.
For CCCn1c(=O)n(-c2ccccc2)c(=O)c2sc3ccccc3c21 the results were TRHR agonist inactive, D1 antag inactive, D1 PAM inactive, TRHR PAM inactive and D1 agonist inactive.
